The source of these data is PubChem BioAssay (NCATS).

Records with an inconclusive call do not appear. Active and inactive are the calls of the source. Calls follow the shape of the dose curve; as a rule, active = well fitted inhibition curve with a large enough effect; inconclusive = small, poorly fitted or top-dose-only effect; inactive = flat fitted curve, though single readings scatter.

A short description of the assay: qHTS of Trypanosoma Brucei Inhibitors: LOPAC Validation (AID 624147). Also: 0% is about no effect. The note with it: purified enzyme assay, luminescence, 45 min; series mostly up to 57.5 µM; activity change, negative = inhibition: at the top concentration. The source says:
Members of the Trypanosomatidae family of parasitic protozoans cause a spectrum of diseases throughout the tropical and subtropical world. Sleeping sickness, caused by two subspecies of Trypanosoma brucei, is endemic to areas of sub-Saharan Africa, while Chagas' disease, a manifestation of Trypanosoma cruzi infection, is prevalent throughout Central and South America. In addition, many species of Leishmania are responsible for a range of cutaneous and visceral diseases, causing ulcers, destructive lesions and kalaazar, a lethal infection of the viscera. These diseases cause severe public health and economic burdens on populations that are often already caught in a tragic cycle of poverty, poor nutrition and disease. Collectively, parasites of the trypanosomatid family infect 30 million people worldwide (~500 million live in endemic areas), and account for ~130K deaths annually. Existing treatments have developed little in the past 50 years, and suffer from toxicity, poor efficacy and resistance; the goal of this project is to develop lead drugs that will be suitable for entry into pre-clinical trials.
Glycolysis in axenically cultured T. cruzi, representing the intracellular pathogenic stage, is also essential for these parasites. {Engel, 1987} This project aims to discover and optimize selective inhibitors of the glycolytic enzyme pyruvate kinase (PYK) from Trypanosoma brucei, the parasite that causes sleeping sickness. […] Trypanosomatid PYKs show significant differences from their human counterparts including only 47-50% sequence identity and different allosteric and activation properties.{Callens, 1992} To this end, a qHTS was done against the MLSMR to discover inhibitors.
NIH Molecular Libraries Probe Production Network [MLPCN]
NIH Chemical Genomics Center [NCGC]
PI Name: Malcolm Walkinshaw, University of Edinburgh
2 uL of TbPYK/substrate buffer (columns 1-3, 5-48) are dispensed into Greiner white solid bottom 1536-well assay plates; column 4 receives only TEA buffer as 0x TbPYK controls. Compounds are then transferred via Kalypsys pin tool equipped with 1536-pin array (10 nL slotted pins, V&P Scientific, San Diego, CA). Following addition of compound, 2 uL of ADP (130 uM final concentration, all columns) is added to initiate the reaction. The plates are then incubated at room temperature for 45 minutes. Kinase-Glo Plus reagent is added (3 uL) and plates incubated for 10 minutes, before being transferred to a ViewLux high-throughput CCD imager (PerkinElmer) wherein single end-point measurements of luminescence are acquired using a clear filter. All reagents are diluted in an assay buffer consisting of 50 mM TEA (pH 7.2), 100 mM KCl, 10 mM MgCl2, 0.05% BSA and 0.01% Tween-20.
All screening operations will be performed on a fully integrated robotic system (Kalypsys, San Diego, CA) containing one RX-130 and two RX-90 anthropomorphic robotic arms (Staeubli, Duncan, SC). Library plates will be screened starting from the lowest and proceeding to the highest concentration. Vehicle-only plates, with DMSO being pin-transferred to columns 5-48, will be inserted uniformly at the beginning and the end of each library in order to monitor and record any shifts in the background, which can be affected by reagent dispensers or loss in enzyme activity over time. Screening data will be corrected, normalized, and concentration-effect relationships will be derived by using publicly-available curve fitting algorithms developed in-house (http://ncgc.nih.gov/pub/openhts).
With `CCCCC/C=C\C/C=C\C/C=C\C/C=C\CCCC(=O)NCC(=O)O`, the “activity change, negative = inhibition” value is 5.41% (inactive). Same read-out and setting: under `CCC1(c2ccc(N)cc2)CCC(=O)NC1=O` (centres undefined) stands -7.54% (inactive); under `CC(C)c1cccc(C(C)C)c1O`, -6.05% (inactive); under `NCCc1ccc(O)cc1`, -9.16% (inactive). For the compound `CC(NC(C)(C)C)C(=O)c1cccc(Cl)c1` (centres undefined), the “activity change, negative = inhibition” value was -3.28% (inactive).

Consider `C=C(C)[C@H]1CN[C@H](C(=O)O)[C@H]1CC(=O)O`, for which the “activity change, negative = inhibition” value is -12.5% (inactive). As to `O=C(O)CCCc1ccc(N(CCCl)CCCl)cc1`, the “activity change, negative = inhibition” value was -13% (inactive). For the compound `COc1ccc2c(c1OC)C(=O)O[C@H]2[C@@H]1c2cc3c(cc2CCN1C)OCO3`, the “activity change, negative = inhibition” value is -12.3% (inactive). For `CC(C)N(CCC(C(N)=O)(c1ccccc1)c1ccccn1)C(C)C` (centres undefined), the outcome was inactive. As for `O=P1(N(CCCl)CCCl)NCCCO1` (centres undefined), the “activity change, negative = inhibition” value was -6.38% (inactive). `CC(C)(C)NCC(O)c1ccccc1Cl` (centres undefined): the “activity change, negative = inhibition” value is -5.61% (inactive).

For `O=c1[nH]oc2c1CCNC2`, the “activity change, negative = inhibition” value is 6.57% (inactive).

Regarding `Cc1ncsc1CCCl`, the “activity change, negative = inhibition” value was -6.68% (inactive).

With `CN1C(=O)CCS(=O)(=O)C1c1ccc(Cl)cc1` (centres undefined), the “activity change, negative = inhibition” value is -6.63% (inactive).
